These results are taken from PubChem BioAssay (NCATS).

Molecules are shown by their SMILES. Records with an inconclusive call do not appear. Activity calls are given as the source filed them. Unless noted, calls follow the shape of the dose curve; as a rule, active = well fitted curve in the direction sought with a large enough effect; inconclusive = small, poorly fitted or top-dose-only effect, or another doubt; inactive = no such curve, though single readings can be large; an effect the other way counts as inactive or inconclusive. A value given as a limit tells only on which side of the number the result lay.

Test [1] deals with Lysosomal acid glucosylceramidase (Homo sapiens) (UniProt P04062). Briefly: Glucocerebrosidase-p2 (AID 348; in the data active = potency below about 10 µM; also: potency is read from the fitted curve at half-maximal effect). Particulars: purified GBA, blue fluorogenic substrate, 40 min. The procedure, abridged:
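Compounds titrated from 0.6 nM upwards against 0.2 nM enzyme in pH 5.9 citric acid/KH2PO4, taurocholate, tween-20; blue fluorogenic substrate 80 uM, 40 min room temperature, stopped and read Ex 365/Em 440 for AC50.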

Test [2] is described as follows: AP1 Signaling Pathway (AID 357; active = well fitted curve in either direction with a large enough effect, not every such curve was filed as active; also: % is scaled to controls: 0 for no effect and ±100 for the full control effect). The note with it: ME-180 (cervical carcinoma) AP-1-bla reporter, EGF-induced, beta-lactamase ratio, 5 h; at 7.69 µM (top of the series) unless noted. In a few lines: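 In this screen, ME-180 cells in Opti-MEM with 0.5% dialyzed FBS received EC50 EGF and compound titrations for 5 h. AP-1 reporter beta-lactamase was detected via CCF4 ratio, giving AC50 for positive and negative modulators.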

Test [3] deals with Cytochrome P450 1A2 (Homo sapiens) (UniProt P05177). Briefly: p450-cyp1a2 (AID 410; calls by dose curve; also: potency is read from the fitted curve at half-maximal effect;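 as to activity change, negative = inhibition: -100% = full effect of reference inhibitor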). In a few lines: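 20nM CYP1A2 with 100uM Luciferin-ME (at Km) in 100mM KPO4; compound preincubated 10 min, NADPH regeneration added, 60 min at room temperature. Luciferin quantified by luminescence after detection reagent; normalized to 57 uM furafylline.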
A short description of test [4]: NFAT Signaling Pathway (AID 444; active = well fitted curve in either direction with a large enough effect, not every such curve was filed as active;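 also: carbachol stimulus at about its EC50 of 1 µM final; % is scaled to controls: 0 for no effect and ±100 for the full control effect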). Particulars: Jurkat NFAT-bla M1, carbachol, beta-lactamase ratio, 5 h; at 7.69 µM (top of the series) unless noted. In a few lines:
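Jurkat cells with NFAT-driven β-lactamase reporter and co-expressed M1 receptor, stimulated with carbachol (final 1 uM, ~EC50), compound titration, 5 h at 37 °C. CCF4 loaded 1 h at RT; 460/530 nm ratio gave %activity and AC50.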

Test [5] addresses Glucocorticoid receptor (Homo sapiens) (UniProt P04150). Description: GR-EFC Redistribution (AID 451; calls by dose curve; also: potency is read from the fitted curve at half-maximal effect). Particulars: CHO-K1 GR-EFC translocation, beta-gal luminescence, 2 h. The procedure, abridged: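 CHO-K1 cells expressing nuclear EA and GR-ED fragments of b-gal; compounds titrated up to 46 uM final, 2 h at 37 C. GR nuclear translocation read as complemented b-gal luminescence after 1 h RT detection.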

The target in test [6] is Dual specificity protein kinase CLK4 (Homo sapiens) (UniProt Q9HAZ1). Briefly: qHTS Assay for Inhibitors of CDC-like Kinase 4 (ADP-Glo Assay) (AID 1771). Also: nearly all actives have a fitted effect of over 70% in size. Also: potency is read from the fitted curve at half-maximal effect. The procedure, abridged: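 25 nM Clk4 with 100 uM RS repeat peptide and 1 uM ATP (final) in buffer with 2 mM MgCl2, 0.5 mM EGTA, 2.5 mM DTT, 0.01% Triton X-100; 1 h at room temperature; ADP-Glo luminescence for ADP formed.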
In general terms: In qHTS, concentration-response curves come from the screen itself.

The target of test [7] is Cytochrome P450 3A4 (Homo sapiens) (UniProt P08684). Description: qHTS Assay for Activators of Cytochrome P450 3A4 (AID 885). Also: nearly all actives have a fitted effect of over 65% in size. In a few lines: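 Steps: enzyme/substrate mix dispensed; compound added, 10 min RT; NADPH regeneration solution added, 60 min RT; luciferin detection buffer stops reaction; 20 min later luminescence measured.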
For test [8], the target named is 3',5'-cyclic-AMP phosphodiesterase 4B (Homo sapiens) (UniProt Q07343). Description: qHTS Assay for Inhibitors of PDE-IV (AID 607; active = well fitted activation curve with a large enough effect in the main read-out, with a control signal flat, not every such curve was filed as active; also: % of control where 0% means no effect). The procedure, abridged:
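The readout is membrane depolarisation from a cAMP-sensing CNG channel, detected with a potential dye at ex 535/em 590. Cells were HEK293-derived (endogenous PDE-IV) at 1000 cells/well, titrated up to 22.9 uM final.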

In test [9] the target is Cytochrome P450 3A4 (Homo sapiens) (UniProt P08684). Description: qHTS Assay for Inhibitors and Substrates of Cytochrome P450 3A4 (AID 884). Also: nearly all actives have a fitted effect of over 50% in size. Also: potency is read from the fitted curve at half-maximal effect. The procedure, abridged: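 20 nM human CYP3A4 with 25 uM Luciferin-PPXE (at KM) in 200 mM KPO4, preincubated 10 min with compound; NADPH regeneration started a 60 min RT reaction. Luciferin detected by luminescence, normalized to 57 uM ketoconazole as full inhibition.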

Test [10] deals with Glutathione peroxidase 1 (Homo sapiens) (UniProt P07203). Briefly: Primary qHTS Assay for Inhibitors of Recombinant Selenoprotein Glutathione Peroxidase 1 (GPX1) (AID 1845191). Also: % is scaled to controls: 0 for no effect and ±100 for the full control effect; nearly all actives have a fitted effect of over 65% in size. In a few lines: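 GR-coupled assay: compounds preincubated 30 min at room temperature with GPX1, then reaction started with CHP; final 10 nM GPX1, 1 mM GSH, 0.5 mM CHP, 0.5 mM NADPH, 100 nM GR, 0.01% BSA, pH 7.5 Tris buffer. NADPH fluorescence (340/450 nm) read at 0 and 15 min.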

The target of test [11] is Cytochrome P450 2C19 (Homo sapiens) (UniProt P33261). Description: qHTS for inhibitors of CYP2C19 against the NCATS DSHEA and TCM libraries (AID 1919974).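 Also: luminescence from luciferin released by CYP2C19 oxidation of a pro-luciferin substrate.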 Also: potency is read from the fitted curve at half-maximal effect. The procedure, abridged: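 Luminescent P450-Glo format: compounds preincubated 15 min with enzyme and luciferin substrate, reaction run 30-45 min after NADPH regeneration solution. Intraplate controls: ketoconazole for CYP3A4 and CYP2C19, sulfaphenazole for CYP2C9.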

Test [12] has the same target. Description: qHTS Assay for Inhibitors and Substrates of Cytochrome P450 2C19 (AID 899). Also: potency is read from the fitted curve at half-maximal effect; nearly all actives have a fitted effect of over 60% in size. In a few lines: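 5 nM human CYP2C19 with 10uM Luciferin-H EGE (at KM) in 50mM KPO4, compound preincubated 10 min at 37C, then NADPH regeneration for 60 min at 37C. Luciferin read by luminescence after detection reagent; normalized to 57uM ketoconazole as full inhibition.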
Test [13] is described as follows: Cell Viability - BJ (AID 421; calls by dose curve;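 also: potency is read from the fitted curve at half-maximal effect; cells exposed to compound for 40 hours at 37 °C before readout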). Particulars: BJ fibroblast viability, qHTS. The procedure, abridged: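 Cytotoxicity in human BJ foreskin fibroblasts is scored as loss of cellular ATP after a 40-hour exposure, measured by luciferase luminescence. Controls are DMSO and 100 uM tamoxifen.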
A short description of test [14]: Cell Viability - Hek293 (AID 427;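 active = compounds whose dose-response curve shows a full or clear partial loss of cell viability, called from curve shape rather than a numeric limit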;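 also: potency is read from the fitted curve at half-maximal effect; cells exposed to compound for 40 hours at 37 °C before reading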). The note with it: qHTS. The procedure, abridged: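 qHTS, human embryonic kidney (adenovirus-transformed) cells; 40 hr cpd, 37 °C; CellTiter-Glo ATP luminescence. Norm: DMSO = 0, 100 uM tamoxifen = 100% inhibition. Hill-fit AC50.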
A short description of test [15]: qHTS Assay for Identification of Small Molecule Inducers of Hypoxia Response (AID 2120; active = well fitted curve in the direction sought with a large enough effect in the signal ratio, with a control signal flat, not every such curve was filed as active; the % refers to the signal ratio; also: 0% is about no effect). In a few lines: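 HRE-bla ME-180 cells in Opti-MEM with 0.5% dialyzed FBS, pre-plated 4-5 h, then compound titration for 17 h at 37 degrees Celsius. CCF4 loaded 2.5 h at room temperature; 460/530 nm ratio gave %Activity and AC50 for induction.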
Test [16] can be described thus: qHTS assay for small molecule antagonists of retinoid X receptor alpha signaling (AID 588546).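 Also: cells stimulated with 9-cis-retinoic acid as agonist; % is scaled to controls: 0 for no effect and ±100 for the full control effect.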 Particulars: HEK293T RXRa-UAS-bla, beta-lactamase ratio, antagonist mode; measured here: W530 green channel, cytotoxicity proxy. In a few lines: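 Beta-lactamase reporter inhibition, read as CCF4 fluorescence ratio (ex 405, em 460/530 nm) after 2 h at RT. HEK293T UAS-bla cells, 2500/well, were stimulated with 9-cis-RA at 500 or 100 nM final alongside test compound for 18 h at 37 C.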

Test [17] in a line: qHTS assay for environmental chemicals that activate the Aryl hydrocarbon Receptor (AhR) signaling pathway (AID 651777). Also: % of control where 0% means no effect; nearly all actives have a fitted effect of over 15% in size. Particulars: 1A2-DRE human hepatoma cells, luciferase, 24 h; activation: stronger effect = higher value. The procedure, abridged:
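Luminescence read-out: One-Glo added for 30 min at RT after 24 hr compound treatment (37 C, 5% CO2) of human hepatoma cells expressing a DRE/CYP1A2 promoter–luciferase reporter; increased signal indicates AhR activation.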

Test [18] has as its target Peroxisome proliferator-activated receptor alpha (Homo sapiens) (UniProt Q07869). Briefly: qHTS assay for small molecule agonists of the peroxisome proliferator-activated receptor alpha (PPARalpha) signaling pathway (AID 651778). Also: % of control where 0% means no effect. The note with it: PathHunter PPARalpha complementation, chemiluminescence, 6 h; max response: stronger effect = higher value. In a few lines:
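Enzyme-fragment complementation assay in which ligand-bound PPARalpha translocates and forms an active enzyme that generates chemiluminescence. Cells were plated overnight, exposed to compound for 6 hr at 37 C, and then given detection reagent for 60 min at room temperature.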

Test [19] is described as follows: qHTS assay for small molecule agonists of the antioxidant response element (ARE) signaling pathway measured by Nrf2-dependant transcriptional activity - cell viability counter screen (AID 720653; active = well fitted curve in the direction sought with a large enough effect in the repeat runs; an effect the other way counts as inactive or inconclusive; also: % is scaled to controls: 0 for no effect and ±100 for the full control effect). Particulars: ARE-bla HepG2 viability, CellTiter-Glo ATP luminescence, 16 h; max response: stronger effect = lower value. In a few lines:
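ARE-bla HepG2 cells treated with compounds for 16 h at 37C; this counter screen measures viability as intracellular ATP by CellTiter-Glo luminescence after 30 min at room temperature.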

Test [20] can be described thus: qHTS assay for cell viability of HEK293 cells (AID 743288). Also: % is scaled to controls: 0 for no effect and ±100 for the full control effect; nearly all actives have a fitted effect of over 50% in size. Particulars: ATP luminescence (CellTiter-Glo), 18 h; max response: stronger effect = lower value. In a few lines:
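The Tox21 protocol used parental HEK293 cells treated for 18 h at 37 C with compounds delivered by pintool; ATP-coupled luminescence after 30 min at room temperature gave viability.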

Glucocorticoid receptor (Homo sapiens), sequence (P04150 whole entry, looked up, the tested form may be a part): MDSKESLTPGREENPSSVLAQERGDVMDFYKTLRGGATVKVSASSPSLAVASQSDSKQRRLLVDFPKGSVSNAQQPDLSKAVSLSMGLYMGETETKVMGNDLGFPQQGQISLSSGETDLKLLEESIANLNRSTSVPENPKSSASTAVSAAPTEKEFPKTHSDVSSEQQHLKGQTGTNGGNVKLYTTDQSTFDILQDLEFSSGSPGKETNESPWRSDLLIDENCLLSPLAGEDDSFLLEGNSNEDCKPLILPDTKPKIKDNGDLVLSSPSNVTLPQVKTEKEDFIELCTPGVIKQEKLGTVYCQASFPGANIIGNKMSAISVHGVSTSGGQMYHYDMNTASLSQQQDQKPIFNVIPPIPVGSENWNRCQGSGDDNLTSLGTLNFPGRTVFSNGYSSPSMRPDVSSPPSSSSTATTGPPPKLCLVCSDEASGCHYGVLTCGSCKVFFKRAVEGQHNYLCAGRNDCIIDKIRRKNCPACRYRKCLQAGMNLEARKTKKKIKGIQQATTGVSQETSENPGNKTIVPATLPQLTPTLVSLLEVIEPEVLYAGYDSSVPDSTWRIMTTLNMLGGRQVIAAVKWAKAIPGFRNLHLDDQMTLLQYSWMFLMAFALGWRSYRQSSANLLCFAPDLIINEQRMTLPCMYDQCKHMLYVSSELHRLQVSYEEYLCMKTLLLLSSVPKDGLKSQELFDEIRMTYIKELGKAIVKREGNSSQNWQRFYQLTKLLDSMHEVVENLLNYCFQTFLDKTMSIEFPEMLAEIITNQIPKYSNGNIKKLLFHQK
Cytochrome P450 2C19 (Homo sapiens), sequence (P33261 whole entry, looked up): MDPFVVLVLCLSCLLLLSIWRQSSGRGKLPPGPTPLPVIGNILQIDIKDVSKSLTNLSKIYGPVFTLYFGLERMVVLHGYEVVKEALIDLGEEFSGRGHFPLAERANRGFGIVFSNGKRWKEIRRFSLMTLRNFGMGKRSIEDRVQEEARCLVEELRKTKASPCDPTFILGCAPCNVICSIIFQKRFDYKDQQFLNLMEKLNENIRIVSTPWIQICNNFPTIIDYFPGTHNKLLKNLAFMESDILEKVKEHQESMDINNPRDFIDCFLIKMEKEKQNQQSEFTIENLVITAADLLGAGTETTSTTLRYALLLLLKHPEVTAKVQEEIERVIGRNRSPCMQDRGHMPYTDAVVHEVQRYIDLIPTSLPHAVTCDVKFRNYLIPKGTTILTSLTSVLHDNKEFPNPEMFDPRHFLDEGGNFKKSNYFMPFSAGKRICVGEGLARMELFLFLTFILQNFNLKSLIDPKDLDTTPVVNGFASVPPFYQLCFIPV
Cytochrome P450 3A4 (Homo sapiens), sequence (P08684 whole entry, looked up): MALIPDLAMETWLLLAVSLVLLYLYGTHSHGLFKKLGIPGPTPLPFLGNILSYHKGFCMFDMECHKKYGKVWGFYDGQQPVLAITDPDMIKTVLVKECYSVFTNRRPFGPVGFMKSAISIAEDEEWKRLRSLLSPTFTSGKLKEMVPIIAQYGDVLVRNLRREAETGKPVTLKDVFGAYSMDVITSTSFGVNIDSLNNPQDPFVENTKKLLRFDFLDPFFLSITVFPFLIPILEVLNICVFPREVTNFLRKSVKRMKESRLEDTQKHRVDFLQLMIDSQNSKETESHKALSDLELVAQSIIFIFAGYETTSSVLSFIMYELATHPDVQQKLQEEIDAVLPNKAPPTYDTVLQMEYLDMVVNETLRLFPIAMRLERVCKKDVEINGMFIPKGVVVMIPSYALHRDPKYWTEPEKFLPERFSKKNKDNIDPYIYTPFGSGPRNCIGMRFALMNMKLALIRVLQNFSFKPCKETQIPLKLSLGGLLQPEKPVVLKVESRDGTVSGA
Lysosomal acid glucosylceramidase (Homo sapiens), sequence (P04062 whole entry, looked up): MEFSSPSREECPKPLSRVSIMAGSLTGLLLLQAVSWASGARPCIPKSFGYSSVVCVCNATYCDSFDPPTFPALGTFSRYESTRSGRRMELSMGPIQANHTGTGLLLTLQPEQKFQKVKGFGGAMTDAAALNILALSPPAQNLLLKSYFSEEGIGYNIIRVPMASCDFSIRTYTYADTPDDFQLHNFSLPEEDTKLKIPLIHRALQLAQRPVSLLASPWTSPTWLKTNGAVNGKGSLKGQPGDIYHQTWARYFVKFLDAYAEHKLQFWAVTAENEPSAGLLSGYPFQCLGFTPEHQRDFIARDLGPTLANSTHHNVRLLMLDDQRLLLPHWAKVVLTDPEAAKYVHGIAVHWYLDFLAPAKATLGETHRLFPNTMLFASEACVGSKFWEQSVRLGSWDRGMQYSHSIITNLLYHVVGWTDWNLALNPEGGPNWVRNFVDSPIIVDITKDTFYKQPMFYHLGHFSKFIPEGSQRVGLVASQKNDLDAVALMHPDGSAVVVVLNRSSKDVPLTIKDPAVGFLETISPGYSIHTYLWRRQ
3',5'-cyclic-AMP phosphodiesterase 4B (Homo sapiens), sequence (Q07343 whole entry, looked up): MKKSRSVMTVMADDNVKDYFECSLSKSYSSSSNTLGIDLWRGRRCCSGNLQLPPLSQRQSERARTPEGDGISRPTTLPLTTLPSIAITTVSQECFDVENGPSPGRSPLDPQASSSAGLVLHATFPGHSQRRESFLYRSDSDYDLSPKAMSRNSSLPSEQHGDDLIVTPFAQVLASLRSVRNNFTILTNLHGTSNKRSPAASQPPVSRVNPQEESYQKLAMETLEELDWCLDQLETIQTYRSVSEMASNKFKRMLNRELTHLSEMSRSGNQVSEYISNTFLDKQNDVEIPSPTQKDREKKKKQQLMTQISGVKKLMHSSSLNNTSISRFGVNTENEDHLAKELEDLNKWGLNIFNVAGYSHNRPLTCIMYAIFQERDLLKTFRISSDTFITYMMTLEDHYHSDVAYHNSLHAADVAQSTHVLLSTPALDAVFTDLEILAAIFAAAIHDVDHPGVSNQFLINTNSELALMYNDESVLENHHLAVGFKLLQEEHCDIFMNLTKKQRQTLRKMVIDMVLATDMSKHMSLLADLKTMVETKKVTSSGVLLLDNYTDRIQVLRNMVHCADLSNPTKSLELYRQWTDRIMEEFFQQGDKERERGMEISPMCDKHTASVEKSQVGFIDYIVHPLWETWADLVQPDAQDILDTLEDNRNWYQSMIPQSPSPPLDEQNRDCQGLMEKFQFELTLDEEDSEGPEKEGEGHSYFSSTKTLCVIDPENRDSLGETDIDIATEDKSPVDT
Cytochrome P450 1A2 (Homo sapiens), sequence (P05177 whole entry, looked up): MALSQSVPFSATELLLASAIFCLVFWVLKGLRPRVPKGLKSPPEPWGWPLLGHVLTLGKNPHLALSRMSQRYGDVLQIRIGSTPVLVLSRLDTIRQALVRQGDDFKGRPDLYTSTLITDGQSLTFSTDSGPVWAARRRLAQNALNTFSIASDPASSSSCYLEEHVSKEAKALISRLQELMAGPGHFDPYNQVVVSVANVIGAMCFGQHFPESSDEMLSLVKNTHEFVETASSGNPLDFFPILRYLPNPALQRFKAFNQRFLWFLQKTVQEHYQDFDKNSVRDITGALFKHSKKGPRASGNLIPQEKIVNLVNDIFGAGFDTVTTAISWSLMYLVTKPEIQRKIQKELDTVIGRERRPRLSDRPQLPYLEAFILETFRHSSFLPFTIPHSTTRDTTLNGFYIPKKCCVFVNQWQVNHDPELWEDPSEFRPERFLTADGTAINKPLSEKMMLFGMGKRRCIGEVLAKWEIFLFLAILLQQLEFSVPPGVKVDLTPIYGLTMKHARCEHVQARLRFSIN
Dual specificity protein kinase CLK4 (Homo sapiens), sequence (Q9HAZ1 whole entry, looked up): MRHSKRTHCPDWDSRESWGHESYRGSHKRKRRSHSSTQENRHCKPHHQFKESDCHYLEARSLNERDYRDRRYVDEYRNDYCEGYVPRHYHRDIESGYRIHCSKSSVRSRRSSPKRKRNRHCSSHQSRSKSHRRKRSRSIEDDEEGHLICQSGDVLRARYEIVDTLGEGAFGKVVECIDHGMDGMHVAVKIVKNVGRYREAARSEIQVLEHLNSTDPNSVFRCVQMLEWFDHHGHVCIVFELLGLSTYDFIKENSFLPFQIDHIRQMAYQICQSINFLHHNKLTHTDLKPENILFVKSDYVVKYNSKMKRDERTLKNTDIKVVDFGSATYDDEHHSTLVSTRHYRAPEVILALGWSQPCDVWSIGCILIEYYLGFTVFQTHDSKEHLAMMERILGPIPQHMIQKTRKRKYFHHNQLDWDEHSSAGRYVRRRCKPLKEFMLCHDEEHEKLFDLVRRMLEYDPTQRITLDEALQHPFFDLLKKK
Glutathione peroxidase 1 (Homo sapiens), sequence (P07203 whole entry, looked up): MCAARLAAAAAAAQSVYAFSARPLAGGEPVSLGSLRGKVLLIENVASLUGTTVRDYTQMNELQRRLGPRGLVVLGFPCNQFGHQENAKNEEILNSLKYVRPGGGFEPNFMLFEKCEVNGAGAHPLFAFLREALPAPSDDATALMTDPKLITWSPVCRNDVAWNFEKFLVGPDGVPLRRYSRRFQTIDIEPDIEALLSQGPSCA
Peroxisome proliferator-activated receptor alpha (Homo sapiens), sequence (Q07869 whole entry, looked up, the tested form may be a part): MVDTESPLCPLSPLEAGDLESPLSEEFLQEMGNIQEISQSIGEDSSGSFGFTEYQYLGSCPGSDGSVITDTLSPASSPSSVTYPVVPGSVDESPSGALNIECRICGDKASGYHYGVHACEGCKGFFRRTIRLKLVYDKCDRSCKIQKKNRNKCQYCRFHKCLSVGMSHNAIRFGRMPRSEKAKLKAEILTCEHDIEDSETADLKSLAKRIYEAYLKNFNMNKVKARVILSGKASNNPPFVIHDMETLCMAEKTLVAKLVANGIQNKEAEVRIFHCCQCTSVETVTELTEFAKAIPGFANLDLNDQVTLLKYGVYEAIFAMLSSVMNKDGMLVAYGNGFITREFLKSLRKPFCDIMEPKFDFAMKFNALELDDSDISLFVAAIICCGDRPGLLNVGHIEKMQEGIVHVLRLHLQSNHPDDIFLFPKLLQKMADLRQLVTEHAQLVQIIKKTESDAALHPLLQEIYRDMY

For `c1cncc(CNc2nc(-c3cccnc3)nc3ccccc23)c1`, the Potency in test [1] was > 11.4 µM (inactive); in test [3], 0.316 µM (active); in test [5], > 46 µM (inactive); in test [6] it was 12.6 µM (active). Moreover, the activity change, negative = inhibition in test [2] is -12.9% (inactive); in test [4] it was -15.2% (inactive).
As to `COc1ccccc1-c1nc(NC2CC2)c2ccccc2n1`, in test [2], the activity change, negative = inhibition is -2.64% (inactive). The Potency in [3] was 0.316 µM (active); in [5] it was > 46 µM (inactive); in test [6], 14.1 µM (active). In test [7], the compound was called inactive.
`COc1ccc(-c2nc3cnc(N4CCN(C)CC4)nc3n(CCc3ccccc3)c2=O)cc1`: the Potency in [1] is > 11.4 µM (inactive); in test [5] it was > 46 µM (inactive). In addition, the Potency result in [3], in test [8], in [9] and in test [6] was “inactive” throughout.
As for `CC(=O)NCCNc1nc(-c2cccc(C#N)c2)nc2ccccc12`, the activity change, negative = inhibition in test [4] is 12.4% (inactive). Also, the Potency in test [5] was > 46 µM (inactive). In addition, the Potency entry in test [8] was “inactive”.
Consider `COc1ccc2[nH]cc(CCNc3ncncc3-c3cccc(C#N)c3)c2c1`, for which the activity change, negative = inhibition in test [2] is -18.6% (inactive). In addition, the Potency result in test [8] is “inactive”. Further, the Potency in test [6] is 25.1 µM (active).
`CC(C)=CCCC(C)=CCCC(C)=CCCC=C(C)CCC=C(C)CCC=C(C)C`: the Potency entry in [10] and in test [11] was “inactive” in each case.
In the case of `Cc1cccc(CNc2ncncc2-c2ccccc2C)c1`, the Potency in test [3] was 2.51 µM (active); in test [9], 0.398 µM (active). For the same compound, in test [7], the compound was classed as inactive. Also, the Potency result in [6] was “inactive”.
On to `CCCCCCC/C=C/C(=O)CCc1ccc(O)c(OC)c1`, for which, in [11], the Potency was 6.31 µM (active).
Consider `COc1cccc(-c2ccc3ncnc(N4CCNCC4)c3c2)c1`, for which the activity change, negative = inhibition in [4] is 11.4% (inactive). Moreover, the Potency in test [5] was > 46 µM (inactive); in test [12], 3.16 µM (active); in [6], 2 µM (active). For the same compound, in [7], the outcome was inactive.
`Cc1nc2cnc(N3CCN(C)CC3)nc2n(CCc2ccccc2)c1=O`: the activity change, negative = inhibition in test [2] is 0.08% (inactive); in [4], -16.9% (inactive). Moreover, the Potency in [3] is 10 µM (active); in test [5], > 46 µM (inactive); in test [12], 5.01 µM (active). For the same compound, the result in [7] was inactive. The Potency entry in test [6] is “inactive”.
In the case of `COc1ccccc1CNc1ncncc1-c1ccc2c(c1)OCO2`, the Potency was > 11.4 µM (inactive) in test [1], 0.158 µM (active) in [3], 0.199 µM (active) in test [9] and 2 µM (active) in test [6]. Also, the activity change, negative = inhibition in test [2] is -21.5% (inactive). Also, in [7], the outcome was inactive.
Regarding `Clc1ccccc1-c1nc(Nc2ccncc2)c2ccccc2n1`, in test [2], the activity change, negative = inhibition is -2.96% (inactive). Moreover, the Potency in test [3] is 0.501 µM (active); in [5], > 46 µM (inactive); in test [9], 3.98 µM (active); in test [12] it was 5.01 µM (active); in [6], 7.94 µM (active). The compound was called inactive in test [7].
On to `CC(=O)OC1CC2CCC1(C)C2(C)C` (stereo not drawn), for which the Potency result in test [10] and in test [11] was “inactive” each time.
Take `c1ccc2c(NCCN3CCOCC3)nc(-c3ccoc3)nc2c1`: the Potency in [1] was > 11.4 µM (inactive); in [3], 5.01 µM (active); in test [5], > 46 µM (inactive). Further, the compound was classed as inactive in test [7]. In addition, in [6], the Potency entry is “inactive”.
Take `CC(C)=CCCC(C)(OC1OC(COC2OC(CO)C(O)C2O)C(O)C(O)C1O)C1CCC2(C)C1C(O)CC1C3(C)CCC(OC4OC(CO)C(O)C(O)C4OC4OC(CO)C(O)C(O)C4O)C(C)(C)C3CCC12C` (stereo not drawn): the Potency entry in [11] is “inactive”.
Still for that read-out and setting: with `O=C(O)CC(O)(C(=O)O)C(O)C(=O)O` (stereo not drawn) the entry was “inactive”.
On to `C=CC(=C)CCC=C(C)C`, for which the Potency in [13] and in test [14] was > 92 µM (inactive) each time. Also, the Potency result in [9] was “inactive”. Also, the outcome in test [15] was inactive. Moreover, the max response in test [16] is 4.75%; in test [18], -1.83% (inactive); in test [19], 6.84% (inactive); in [20], 1.18% (inactive). The activation in [17] is 0.322% (inactive).
